# Compound activity (PubChem)
# The list is not random: actives were taken first. Their share in the collection is about 6.5%.
# VACV mCherry inh: qHTS for Stage-Specific Inhibitors of Vaccinia Orthopoxvirus: mCherry Reporter Primary qHTS; Vaccinia virus mCherry reporter infection, fluorescence; Potency, µM (series often up to 36.5 µM), for the others: top-dose activity change, negative = inhibition, usual class: inhibitors; 0.63% of 310,000 active; calls by dose curve; tested in A549 cells; note: potency is the fitted concentration of half-maximal effect; nearly all actives have a fitted effect of over 35% in size
# FMDV inh: High Throughput Screening for Foot and Mouth Disease Virus Antivirals; FMDV antiviral cell-based qHTS; Potency, µM (doses to about 57.9 µM), for inactives: top-dose activity change, negative = inhibition, usual class: inhibitors; 1.2% of 410,000 active; calls by dose curve; tested in HEK293T cells; note: read-out not given here; potency is the fitted concentration of half-maximal effect; nearly all actives have a fitted effect of over 45% in size
# HCMV antiviral: qHTS Assay for inhibitors of the human cytomegalovirus (HCMV). HFF cells, HCMV-luciferase reporter, 72 h; stronger effect = lower value. 4.5% of 410,000 active. activity change, negative = inhibition, % at 57.5 µM. AID 1259415, 2018; in the data active = activity change below about -60%; inconclusive = no clear call, values can overlap the other calls; inactive = above about -39%
#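 Inhibition of viral replication was scored as loss of reporter luminescence in HFFs infected with HCMV-luciferase (MOI 1 PFU/cell) for 72 h; compounds tested at 2 doses, normalized to buffer and Salinomycin controls.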
# LASV entry inh: qHTS for Inhibitors of binding or entry into cells for Lassa Virus; Lassa virus pseudotype entry inhibition, cell reporter; Potency, µM (series often up to 37.9 µM), without a hit: at the top dose activity change, negative = inhibition, actives largely listed as inhibitors; 1.2% of 300,000 active; AID 540256, 2011; calls by dose curve; tested in HEK293 cells; note: potency is the fitted concentration of half-maximal effect; nearly all actives have a fitted effect of over 50% in size
# Marburg entry inh: qHTS for inhibitors of binding or entry into cells for Marburg Virus; Potency, µM (doses to about 37.8 µM), without a hit: at the top dose activity change, negative = inhibition, usual class: inhibitors; Marburg virus pseudotyped entry inhibition, cell reporter; 1.8% of 300,000 active; calls by dose curve; tested in HEK293 cells; note: potency is the fitted concentration of half-maximal effect
# VACV Venus inh: qHTS for Stage-Specific Inhibitors of Vaccinia Orthopoxvirus: Venus Reporter Primary qHTS; 0.46% of 330,000 active; Vaccinia virus Venus reporter expression, fluorescence; Potency, µM (doses to about 36.5 µM), for inactives: at the highest dose activity change, negative = inhibition, actives largely listed as inhibitors; calls by dose curve; tested in A549 cells; note: potency is the fitted concentration of half-maximal effect; nearly all actives have a fitted effect of over 30% in size
# * hit, by the source's call; i = inactive; ? = inconclusive; . = no result shown; [ ] = dose if it differs, or a comment. % is set by controls: 0 for no effect and ±100 for the full control effect.
SMILES,VACV mCherry inh,FMDV inh,HCMV antiviral,LASV entry inh,Marburg entry inh,VACV Venus inh
Brc1ccc(-c2cn3nc4c(nc3n2)CCCC4)cc1,i,?,?,?,5µM*,-7%
COc1cc2nc(N3CCCC(O)C3)c(CNCc3ccccc3C(F)(F)F)cc2c(OC)c1OC (stereo not drawn),-11%,-5%,.,.,.,-18%
CO[C@H]1[C@H](NC(=O)c2cccs2)c2ccccc2C12CCN(Cc1cccn1-c1ccccn1)CC2,-15%,-15%,.,.,.,-4%
COc1ccc(OC(=O)N2CCOCC2)cc1,.,43%,65,.,.,.
Cn1nnnc1Sc1ncnc2scc(-c3cccc(Br)c3)c12,.,-96%,-18,.,.,.
CN(c1cccc(NC(=O)c2ccc(C(C)(C)C)cc2)c1)S(C)(=O)=O,i,?,-82*,?,?,-20%
COc1ccc(NC2CCCN(C(=O)COc3ccc(C(C)=O)cc3)C2)cc1 (stereo not drawn),?,1%,4,.,.,-13%
O=C(c1cccnc1)N1CC(=O)N2[C@@H](CO)[C@H](c3ccc(Br)cc3)[C@@H]2C1,.,.,4,.,.,.
Cc1nn(C)c(Oc2ccccc2)c1CCNC(=O)C(C)(C)C,.,-14%,-83*,.,.,.
O=C(Nc1nc(-c2ccccc2)cs1)c1ccccc1NS(=O)(=O)c1ccc(F)cc1,?,?,-100*,3.7µM*,?,?
CC(=O)C1=C(c2ccc(Br)cc2)C(=O)c2ccccc2C1=O,-15%,3.2µM*,?,2.5µM*,5.2µM*,6%
C=CCN1C(=O)/C(=C/c2ccc3c(c2)CCCN3CCC)C(=O)NC1=S,3%,32µM*,121,14%,17%,19%
CC1(C)O[C@@H](C(O)(c2cc(C(F)(F)F)cc(C(F)(F)F)c2)c2cc(C(F)(F)F)cc(C(F)(F)F)c2)[C@H](C(O)(c2cc(C(F)(F)F)cc(C(F)(F)F)c2)c2cc(C(F)(F)F)cc(C(F)(F)F)c2)O1,.,.,.,.,-9%[14.2 µM],.
COCCNC(=O)C1(C)CCCN(C(=O)c2ccc(C)c(F)c2)C1 (stereo not drawn),38%,-12%,-32,.,.,-2%
CCCCN(CC)c1nc(-c2ccncc2)nc2ccccc12,-28%,25µM*,-95*,0%,?,-26%
CN(C)c1ccc(C=C2c3ccccc3-c3ccccc32)cc1,-22%,.,.,.,.,-12%
CC1Sc2ccc(C(=O)Nc3ccccc3OC(F)F)cc2NC1=O (stereo not drawn),-7%,20%,29,2%,5%,-27%
Cn1c(=O)c2c(ncn2CC(=O)Nc2ccccc2Sc2ccccc2)n(C)c1=O,-11%,.,-76*,-9%,?,-20%
Nc1ccc(C#Cc2cncnc2Nc2ccc(OCc3cccc(F)c3)c(Cl)c2)cc1,.,.,.,3.1µM*,.,.
O=C(c1ccccc1Cl)n1nc(-c2ccco2)nc1NCc1cccs1,-19%,22%,31,16%[46.1 µM],11%[46.1 µM],-14%
COC(=O)c1ccccc1-c1ccc(C(c2c(C)[nH][nH]c2=O)c2c(C)[nH][nH]c2=O)o1,i,20µM*,-34,?,-24%[46.1 µM],-14%
Cc1ccccc1N1CCN(C(=O)C2CCC(=O)N(C3CCCC3)C2)CC1 (stereo not drawn),.,-18%,21,.,.,.
Cn1c(=O)[nH]c(Nc2ccccc2)c([N+](=O)[O-])c1=O,-12%,2%,-94*,-13%,8%[46.1 µM],-1%
Cc1ccsc1C(=O)N1CCCC(N(C)Cc2ccccc2)C1 (stereo not drawn),-5%,-4%,-36,?,-28%,6%
Cc1ccc(CN2C[C@H](Sc3ccccn3)C[C@H]2C(=O)Nc2ccc3sc(C)nc3c2)c(C)c1,-13%,6%,.,.,.,-14%
COc1ccc(C[C@@H]2C(=O)N[C@H](C)C(=O)N(C)[C@@H]3Cc4ccc(cc4)Oc4cc(ccc4O)C[C@H](C(=O)N[C@@H](C)C(=O)N[C@H](C)C(=O)N2C)N(C)C3=O)cc1,158µM*,.,.,.,.,0.28µM*
